Assay in all cases: NCI-60 one-dose screen, 48 h (100 = growth as untreated, 0 = no growth, -100 = all killed)
For one assay, the system named is NCI-H23 lung. The following applies: 10 µM unless noted.
The test system of a further assay is NCI-H226 lung. The following applies: 10 µM unless noted.
Another assay concerns NCI-H322M lung. The following applies: 10 µM unless noted.
Another assay deals with HOP-62 NSCLC. The following applies: 10 µM unless noted.
A further assay relates to NCI-H460 lung. The following applies: 10 µM unless noted.
The next assay deals with HOP-92 NSCLC. The following applies: 10 µM.
The next assay relates to NCI-H522 lung. The following applies: 10 µM unless noted.
In a further assay the test system is A549/ATCC NSCLC. The following applies: 10 µM unless noted.
In the next assay the test system is 786-0 renal. The following applies: 10 µM unless noted.
For another assay, the system named is COLO 205 colon. The following applies: 10 µM unless noted.
Another assay has as its system DU-145 prostate. The following applies: 10 µM unless noted.
The subject of another assay is K-562 leukemia. The following applies: 10 µM unless noted.
The test system of another assay is MALME-3M melanoma. The following applies: 10 µM unless noted.
The next assay has as its system MDA-MB-231 breast. The following applies: 10 µM unless noted.
In a further assay the test system is SF-268 CNS. The following applies: 10 µM unless noted.
For another assay, the system named is SF-295 CNS. The following applies: 10 µM unless noted.
In a further assay the test system is SF-539 CNS. The following applies: 10 µM unless noted.
The next assay has as its system UACC-257 melanoma. The following applies: 10 µM unless noted.

This is part of a sample that, as a whole, favours compounds with a hit. Of some 83,000 tested, about 20% had one in any assay.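 Values shown are percent growth following 48 h exposure of cells in 96-well plates to a single concentration of compound; below 10 was considered active.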 Values without a mark were called inactive. The source made the active and inactive calls.

As to `CCCCCc1ccc(S(=O)(=O)Nc2cccc(-c3csc(NC(=O)CCCCCN4CCN(CCO)CC4)n3)c2)cc1`, the growth in the assay with NCI-H23 lung is 81.1%; in the assay on NCI-H226 lung it was 92.7%; with NCI-H322M lung, 87.5%; in the assay with HOP-62 NSCLC, 85.1%; with NCI-H460 lung it was 23.9%; in the assay with HOP-92 NSCLC it was 62.7%. In addition, the growth is 77.2% with NCI-H522 lung; 74.5% with A549/ATCC NSCLC; 68.3% with 786-0 renal; 72.8% in the assay with COLO 205 colon; 83% in the assay on DU-145 prostate; -21.3% (active) in the assay on K-562 leukemia. The growth was 29.8% in the assay with MALME-3M melanoma; 75.7% in the assay on MDA-MB-231 breast; 83.2% in the assay with SF-268 CNS; 91.5% in the assay on SF-295 CNS; 67.3% in the assay on SF-539 CNS; 86.7% in the assay with UACC-257 melanoma.
For the compound `CNC(=O)c1c(NC(=O)c2ccccc2C(F)(F)F)sc2c1CCC(=O)C2`, the growth was 13.9% in the assay with NCI-H23 lung; 64.2% in the assay with NCI-H226 lung; 105% with NCI-H322M lung; 98.6% in the assay with HOP-62 NSCLC; 57.4% in the assay with NCI-H460 lung; 1.45% (active) in the assay with HOP-92 NSCLC. The growth in the assay with NCI-H522 lung was 3.39% (active); in the assay with A549/ATCC NSCLC it was 70.9%; with 786-0 renal it was 39.6%; in the assay on COLO 205 colon it was 16.2%; in the assay with DU-145 prostate, 99.9%; with K-562 leukemia, 12.9%. Besides, the growth was 54% in the assay on MALME-3M melanoma; 26.5% in the assay on MDA-MB-231 breast; 33.2% in the assay with SF-268 CNS; 82.2% with SF-295 CNS; 14.5% in the assay with SF-539 CNS; 72.4% in the assay with UACC-257 melanoma.
For `COc1cc(/C=N/NC(=O)c2cn(C3CC3)c3c(OC)c(N4CC5CCCNC5C4)c(F)cc3c2=O)ccc1O` (stereo not drawn), the growth in the assay on NCI-H23 lung was 55.4%; in the assay with NCI-H226 lung it was 87.3%; with NCI-H322M lung it was 55.4%; with HOP-62 NSCLC, 96%; in the assay with NCI-H460 lung it was -66.6% (active); in the assay with HOP-92 NSCLC it was 79.5%. The growth in the assay on NCI-H522 lung is 46.8%; with A549/ATCC NSCLC, -21.4% (active); with 786-0 renal it was -62.2% (active); in the assay with COLO 205 colon, 35.6%; in the assay on DU-145 prostate it was 46.5%; with K-562 leukemia, -25.5% (active). Also, the growth was 89.2% with MALME-3M melanoma; -27.4% (active) with MDA-MB-231 breast; 82.1% with SF-268 CNS; 100% in the assay with SF-295 CNS; -9.11% (active) in the assay on SF-539 CNS; 104% in the assay with UACC-257 melanoma.
Consider `CN(C)CCNC(=O)c1ccc(-c2nc3ccc4[nH]ncc4c3c3c2CCC3)cc1`, for which the growth in the assay with NCI-H23 lung was -15.2% (active); with NCI-H226 lung, 10.8%; in the assay on NCI-H322M lung it was 6.34% (active); in the assay with HOP-62 NSCLC, 5.66% (active); in the assay with NCI-H460 lung it was 1.65% (active); in the assay with HOP-92 NSCLC it was -29.8% (active). For the same compound, the growth with NCI-H522 lung was -40.6% (active); in the assay with A549/ATCC NSCLC, 7.96% (active); in the assay on 786-0 renal, 12%; in the assay with COLO 205 colon, -11.6% (active); in the assay with DU-145 prostate it was 5.47% (active); with K-562 leukemia, 11.3%. Moreover, the growth is -0.0162% (active) in the assay on MALME-3M melanoma; -2.41% (active) in the assay with MDA-MB-231 breast; -8.73% (active) in the assay with SF-268 CNS; 2.24% (active) with SF-295 CNS; -31.2% (active) in the assay on SF-539 CNS; 47.7% in the assay on UACC-257 melanoma.
Turning to `CC(=O)C1=C(C)NC(NN)=NC1c1cccc(Cl)c1` (stereo not drawn), the growth in the assay on NCI-H23 lung is 99.9%; in the assay with NCI-H226 lung, 103%; in the assay with NCI-H322M lung, 96.7%; with HOP-62 NSCLC it was 99.2%; with NCI-H460 lung, 112%; in the assay on HOP-92 NSCLC, 99.9%. The growth in the assay on NCI-H522 lung is 97.9%; in the assay on A549/ATCC NSCLC, 110%; in the assay on 786-0 renal, 104%; in the assay on COLO 205 colon it was 114%; in the assay on DU-145 prostate it was 114%; in the assay on K-562 leukemia it was 100%. Besides, the growth was 104% in the assay on MALME-3M melanoma; 96.6% in the assay with MDA-MB-231 breast; 103% in the assay on SF-268 CNS; 104% in the assay with SF-295 CNS; 98.6% with SF-539 CNS; 113% in the assay with UACC-257 melanoma.
Regarding `CS(=O)(=O)Nc1cc(-c2ccc3ncc(C#N)c(NCc4ccccc4F)c3c2)cnc1Cl`, the growth with NCI-H23 lung is 1.49% (active); in the assay on NCI-H226 lung, 14.6%; in the assay on NCI-H322M lung, 12.9%; in the assay with HOP-62 NSCLC it was 0.205% (active); in the assay with NCI-H460 lung it was 5.08% (active); with HOP-92 NSCLC it was -10.9% (active). In addition, the growth with NCI-H522 lung was 14.1%; with A549/ATCC NSCLC, 7.89% (active); in the assay on 786-0 renal, 11.4%; with COLO 205 colon, -24.7% (active); in the assay with DU-145 prostate, 19%; in the assay with K-562 leukemia, 13.2%. Moreover, the growth with MALME-3M melanoma is -35.6% (active); with MDA-MB-231 breast it was 5.59% (active); in the assay with SF-268 CNS, 7.96% (active); in the assay on SF-295 CNS, -21.7% (active); in the assay with SF-539 CNS, -11.5% (active); with UACC-257 melanoma it was 2.07% (active).

These data come from PubChem BioAssay (NCI).
